Our source for the cell viability values is the supplement of paper PMC6522484.

± gives the standard deviation of the averaged measurements.

One test deals with DLD1. The experiment in a line: cell viability (CellTiter-Glo) relative to plate median (fraction of plate median); higher = more viable cells. To be noted: 5 µM; treatment time 24 h; reporter: 7TFP. The gist of the method: (§1)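 Cells were seeded in 384-well plates; these were colorectal cancer lines stably transduced with lentiviral 7TFP or TCF4/Wnt firefly luciferase reporters. After 24 h, library compounds went in at a final 5 µM, and exposure lasted 24 h. Parallel plates were then read for firefly luciferase or CellTiterGlo luminescence, each well normalised to its plate median, with two independent replicates averaged.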
For orientation: ATP-based viability assays read luminescence as a measure of living cells.
On to `CC1(C)S[C@@H]2[C@H](NC(=O)[C@H](NC(=O)N3CCNC3=O)c3ccccc3)C(=O)N2[C@H]1C(=O)O`, for which the cell viability worked out at 1.07 ± 0.014.

`COc1ccccc1OCC(O)CN1CCN(CC(=O)Nc2c(C)cccc2C)CC1` (stereo not given) yielded a cell viability of 0.977 ± 0.018.

As for `COc1c2ccoc2nc2c(OC)c(OCC(O)C(C)(C)O)ccc12` (stereo not given), the cell viability came to 1.02 ± 0.038.

In turn, `Cc1c(NC(C)C)c(=O)n(-c2ccccc2)n1C` gave a cell viability of 1.01 ± 0.014.

The next test concerns HCT116. The test is described as above. To be noted: 5 µM; treatment time 24 h; reporter: TCF4/Wnt. The gist of the method:
as §1
`CC(=O)OCC(=O)[C@@]1(O)CC[C@H]2[C@@H]3CCC4=CC(=O)C=C[C@]4(C)[C@H]3[C@@H](O)C[C@@]21C` returned a cell viability of 0.864 ± 0.1.

For the compound `Cc1cccc(C(=O)O)c1O`, the cell viability was determined as 0.934 ± 0.078.

In turn, `COCCCOc1cc(C[C@@H](C[C@H](NC(=O)OC(C)(C)C)[C@@H]2C[C@@H](C(C)C)C(=O)O2)C(C)C)ccc1OC` [Borrelidin derivative (C30H49NO7)] yielded a cell viability of 0.995 ± 0.036.

In turn, `CCCCCCCCCCCCC[N+](C)(C)Cc1ccccc1` showed a cell viability of 0.743 ± 0.028.

In the case of `CC(C)C[C@H](NC(=O)[C@@H]1CCCN1)C(=O)N1CCNC(=O)C1=O` [Prolyl-leucyl-diketopiperazine], the cell viability was determined as 0.993 ± 0.011.

As for `CS(C)(=O)=O`, the cell viability was 1.05 ± 0.071.

As for `CC(=O)Nc1cc2nc3ccccc3oc-2cc1=O` [N-Acetylquestiomycin A], the cell viability worked out at 1.1 ± 0.057.

`NS(=O)(=O)c1cc2c(cc1Cl)NC(C(Cl)Cl)NS2(=O)=O` (stereo not given) returned a cell viability of 1.06 ± 0.078.

`C=CC[C@@H]1/C=C(\C)C[C@H](C)C[C@H](OC)[C@H]2O[C@@](O)(C(=O)C(=O)N3CCCC[C@H]3C(=O)O[C@H](/C(C)=C/[C@@H]3CC[C@@H](O)[C@H](OC)C3)[C@H](C)[C@@H](O)CC1=O)[C@H](C)C[C@@H]2OC` gave a cell viability of 1.05 ± 0.014.

Consider `CCCCC[C@H](CC(=O)NO)C(=O)N[C@H](C(=O)N1CCC[C@H]1CO)C(C)C`, for which the cell viability was 0.932 ± 0.057.

`CC(C)c1nc(N(C)S(C)(=O)=O)nc(-c2ccc(F)cc2)c1/C=C/[C@@H](O)C[C@@H](O)CC(=O)O` registered a cell viability of 0.9675 ± 0.00071.

With `COc1ccc(-c2cc(=O)c3c(OC)c(OC)c(OC)c(OC)c3o2)cc1OC`, the cell viability turned out to be 0.914 ± 0.059.

`CC(C)(C)NC[C@H](O)COc1nsnc1N1CCOCC1` registered a cell viability of 0.992 ± 0.17.

Take `C=C1CCC(C2CC(=O)OC2=O)C(=O)CCC2C1CC2(C)C` (stereo not given): the cell viability was determined as 1.04 ± 0.09.

With `C[C@@H]1C[C@H]2O[C@@H]2/C=C\C=C\C(=O)Cc2c(Cl)c(O)cc(O)c2C(=O)O1` [Radicicol], the cell viability turned out to be 0.802 ± 0.086.

Compound `Cc1ccc(Cl)c(Nc2ccccc2C(=O)O)c1Cl` returned a cell viability of 1.06 ± 0.086.

As for `O=C1NS(=O)(=O)c2ccccc21`, the cell viability amounted to 1.1 ± 0.085.

Take `COc1cc2c(cc1OC)Cc1cc(OC)c(OC)cc1Cc1cc(OC)c(OC)cc1C2`: the cell viability turned out to be 0.97 ± 0.16.

As to `Clc1ccc(C(c2ccccc2Cl)C(Cl)Cl)cc1` (stereo not given), the cell viability stood at 0.895 ± 0.15.

Consider `COC[C@H]1O[C@@H](OC2OC[C@@H]3O[C@]4(O[C@H]3[C@H]2OC(=O)C(C)C)O[C@H](C)[C@@](O)(C(C)=O)[C@@H]2OCO[C@H]24)[C@@H](OC)[C@@H](O)[C@@H]1O[C@@H]1O[C@H](C)[C@H](OC)[C@H](O[C@H]2C[C@@]3(C)OC4(C[C@@H](O)[C@H](O[C@H]5C[C@@H](O)[C@H](OC(=O)c6c(C)c(Cl)c(O)c(Cl)c6OC)[C@@H](C)O5)[C@@H](C)O4)O[C@@H]3[C@@H](C)O2)[C@H]1O` (stereo not given in full) [Avilamycin A], for which the cell viability was determined as 1.02 ± 0.042.

Consider `C[C@H](CCC(=O)O)[C@H]1CC[C@H]2[C@@H]3[C@H](O)C[C@@H]4C[C@H](O)CC[C@]4(C)[C@H]3C[C@H](O)[C@]12C`, for which the cell viability worked out at 1.07 ± 0.15.

In the case of `COc1cccc2c1C(=O)c1c(O)c3c(c(O)c1C2=O)CC(O)(C(C)O)CC3OC1CC(NC=O)C(O)C(C)O1` (stereo not given) [Baumycin C2], the cell viability came out at 1.005 ± 0.0071.

Consider `COc1cc2nc(N3CCN(C(=O)C4CCCO4)CC3)nc(N)c2cc1OC` (stereo not given), for which the cell viability is 0.991 ± 0.11.

Consider `CC(=O)O[C@H]1CC[C@@]2(C)[C@H](CC[C@@H]3[C@@H]2CC[C@]2(C)[C@@H]4[C@H](C[C@@H]32)O[C@]2(CC[C@@H](C)CO2)[C@H]4C)C1`, for which the cell viability is 0.979 ± 0.1.

Regarding `OC[C@H]1O[C@@H](Oc2ccc(O)cc2)[C@H](O)[C@@H](O)[C@@H]1O`, the cell viability came out at 0.989 ± 0.072.

`CC(C(=O)O)c1ccc(-c2ccccc2)c(F)c1` (stereo not given) displayed a cell viability of 1.11 ± 0.078.

In turn, `CC1=CCCC(C)=CCC(C)(C)C=CC1` [HUMULENE (alpha)] came in with a cell viability of 1.01 ± 0.027.

The compound `O=C1c2ccccc2C(=O)c2c(Cl)cccc21` [Chloro-Anthraquinone] had a cell viability of 0.993 ± 0.024.

Compound `OC1(c2ccc(Cl)c(C(F)(F)F)c2)CCN(CCCC(c2ccc(F)cc2)c2ccc(F)cc2)CC1` registered a cell viability of 1.08 ± 0.071.

`O=c1c(O)c(-c2ccccc2)oc2ccccc12` came in with a cell viability of 0.961 ± 0.069.

The compound `CCN(CC)CCNC(=O)c1cc(Cl)c(N)cc1OC` gave a cell viability of 1.04 ± 0.066.
